The results in this text go back to PubChem BioAssay AID1745847 (National Center for Advancing Translational Sciences (NCATS), 2022).

Structures are written as SMILES. The whole screen tested about 2,100 compounds, of which about 670 (32%) were called active. Roughly 50% stayed inconclusive and do not appear here. This is one part of the list. A number with no mark means an inactive call. Calls follow the shape of the dose curve; as a rule, active = well fitted inhibition curve with a large enough effect; inconclusive = small, poorly fitted or top-dose-only effect; inactive = no such curve, though single readings can be large or run the other way.
% is scaled to controls: 0 for no effect and ±100 for the full control effect; potency is read from the fitted curve at half-maximal effect.

This assay can be described thus: CMV-Luciferase Counterscreen for Inhibitors of ATXN expression. Also: nearly all actives have a fitted effect of over 55% in size. Particulars: HEK-293 CMV-luciferase reporter, luminescence, 24 h; series mostly up to 57.5 µM. (The purpose of a counterscreen is to sort out artefacts and off-target activity.)
As to `Cc1ccc(C(=O)N/N=C/c2nc3ccccc3n2C)cc1`, the Potency result was “inactive”.

`Cc1nc(N2CCN(c3ccccn3)CC2)c2c(C)c(C(=O)N3CCN(c4ccc(F)cc4)CC3)sc2n1`: the Potency was 14.1 µM (active).

As for `CCc1ccc(CNC(=O)c2cc3c(C)nc4ccccc4c3o2)cc1`, the Potency is 10 µM (active).

As to `O=c1[nH]c(=O)n(C2C[C@H](O)[C@@H](CO)O2)cc1C(F)(F)F` (some centres undefined), the Potency is 2.82 µM (active).

For `CCCC(=O)Nc1c(C(=O)OCC)[nH]c2ccccc12`, the activity change, negative = inhibition is -4.94% [at 11.4 µM].

With `Cn1c(SCC(=O)N/N=C/c2ccc([N+](=O)[O-])s2)nnc1-c1ccccc1`, the Potency was 22.4 µM (active).

In the case of `Cc1ccnn1CC(=O)N/N=C/c1ccc([N+](=O)[O-])s1`, the Potency is 15.8 µM (active).

Turning to `Cc1cccc(OCC(=O)Nc2ccc3c(c2)nc(CCN2CCN(c4ccccn4)CC2)n3C)c1`, the Potency is 14.1 µM (active).

As for `CC1Cc2cc(-c3csc(NC(=O)Cc4cccs4)n3)ccc2N1S(C)(=O)=O` (centres undefined), the Potency was 1.41 µM (active).

For the compound `Cc1cc(O)c(C(C)C)cc1N=Cc1ccc(N(C)C)cc1`, the activity change, negative = inhibition is 0.592% [at 11.4 µM].

Turning to `O=C(CSc1n[nH]c(-c2ccccn2)n1)Nc1ccc(F)cc1`, the Potency was 8.91 µM (active).

Take `CCOc1ccc(-n2c(-c3ccccc3)c[n+]3c2CCCCC3)cc1`: the Potency was 3.55 µM (active).

Regarding `CCN(CC)CCNc1ccnc2cc(Cl)ccc12`, the activity change, negative = inhibition was -15.4% [at 11.4 µM].

For `Cc1ccc(C(=O)N/C(=C/c2ccc(-c3ccc([N+](=O)[O-])cc3)o2)C(=O)NCCCN(C)C)cc1`, the Potency result was “inactive”.

For the compound `CCOC(=O)c1c(-c2ccccc2)oc2ccc(OCC(=O)NN)cc12`, the Potency was 28.2 µM (active).

In the case of `CN(/N=C/c1cc(Br)cc(Br)c1O)c1cccc(C(F)(F)F)n1`, the Potency is 11.2 µM (active).

With `O=C(Nc1ccc(Cl)cc1)Nc1ccc(N2CCCC2)c(S(=O)(=O)Nc2ccccc2Cl)c1`, the Potency is 3.98 µM (active).

For the compound `Cc1onc(-c2c(F)cccc2Cl)c1C(=O)Nc1nnc(C(F)(F)F)s1`, the Potency is 1.41 µM (active).

As for `COc1ccc(Nc2c3ccccc3nc3ccccc23)cc1`, the Potency was 10 µM (active).

Regarding `Cc1ccc(/C=C2\SC(=S)N(CCCC(=O)Nc3cc(C)on3)C2=O)cc1`, the Potency is 3.55 µM (active).

Take `O=C(COc1ccccc1Cl)Nc1ccc(N2CCN(C(=O)c3ccccc3)CC2)cc1`: the Potency was 3.55 µM (active).

As for `Cc1ccc(NS(=O)(=O)c2ccc(NC(=O)C(C)Sc3ccc(Cl)cc3)cc2)c(C)c1` (centres undefined), the Potency is 25.1 µM (active).

`COc1ccc(S(=O)(=O)N(C)C)cc1NC(=O)C1CCN(c2ncnc3sc(C)c(C)c23)CC1`: the Potency is 10 µM (active).

On to `Cc1nc(SCC(=O)Nc2ccc(S(=O)(=O)N3CCOCC3)cc2)c2c(C)c(C)sc2n1`, for which the Potency was 2.82 µM (active).

With `O=C(Nc1ccc(Cl)c([N+](=O)[O-])c1)c1ccc(NCCCN2CCOCC2)c([N+](=O)[O-])c1`, the Potency entry is “inactive”.

Consider `CN1CCC[C@H]1CCNc1ccc2c(=O)c3ccccc3n(C)c2c1`, for which the Potency result is “inactive”.

In the case of `Cc1cc(N2CCN(C)CC2)ccc1NC(=O)c1ccc(-c2ccc(Cl)cc2)o1`, the Potency result is “inactive”.

`CCOC(=O)c1cnc2ccc(OC)cc2c1Nc1ccc(N2CCN(C)CC2)cc1`: the Potency result is “inactive”.

Turning to `CCOC(=O)c1cnc(-n2nc(C)cc2C)nc1NC1CCCC1`, the Potency is 1.78 µM (active).

For `O=C(Nc1nccs1)c1cccc(N2C(=O)c3cccc4c([N+](=O)[O-])ccc(c34)C2=O)c1`, the Potency entry is “inactive”.

Turning to `Oc1ccc(N2CCN(c3ccnc4cc(Cl)ccc34)CC2)cc1`, the Potency is 11.2 µM (active).

With `COc1ccc(N2CCN(c3ccnc4cc(Cl)ccc34)CC2)cc1`, the Potency is 3.98 µM (active).

On to `Cc1ccc(-c2c(C#N)c(N)n3c(nc4ccccc43)c2C#N)cc1`, for which the Potency was 7.08 µM (active).

Regarding `O=C(NNC(=O)C12CC3CC(CC(C3)C1)C2)c1ccccn1`, the Potency is 8.91 µM (active).

On to `CCCCCc1ccc(OCCCC[n+]2cccc(C)c2)c(CCCCC)c1`, for which the Potency is 4.47 µM (active).

In the case of `Cc1ccc(S(=O)(=O)/C(=C/Cl)NC(=O)c2ccccc2)cc1`, the Potency was 11.2 µM (active).

Regarding `CC(C)CC(=O)NC(=S)NNC(=O)c1ccc(NC(=O)C2CCCCC2)cc1`, the activity change, negative = inhibition was 8.7% [at 11.4 µM].

For the compound `Cc1cc(C(=O)N/N=C/c2cc(Br)cc([N+](=O)[O-])c2O)c2ccccc2n1`, the Potency is 3.55 µM (active).

Consider `NC(Cc1ccc(C(F)(F)F)cc1)c1csc(Nc2nccc(C(F)(F)F)n2)n1` (centres undefined), for which the activity change, negative = inhibition was -10.1% [at 11.4 µM].

In the case of `O=C(c1ccco1)N1CCCC(c2nc(-c3ccc(S(=O)(=O)NCc4ccccc4)cc3)no2)C1` (centres undefined), the Potency was 11.2 µM (active).

With `O=C(N/N=C/c1ccccc1O)C1CC(=O)N(c2ccc(Cl)cc2)C1` (centres undefined), the Potency is 0.631 µM (active).

For the compound `O=C(N/N=C/c1cc([N+](=O)[O-])ccc1O)c1cccc(N2CCCC2=O)c1`, the Potency was 7.94 µM (active).

`Nc1c(C(=O)NCc2ccccc2)c2nc3ccccc3nc2n1-c1ccc2c(c1)OCO2`: the activity change, negative = inhibition was 26.3% [at 11.4 µM].

On to `CC(C)(C)OC(=O)N1CCC(c2c(C(=O)NCC3CCN(C4CCCC4)C3)cnn2-c2cccc(Cl)c2)CC1` (centres undefined), for which the activity change, negative = inhibition is -22.1% [at 11.4 µM].

As to `Cc1[nH]c(-c2ccc(F)cc2)cc1C(=O)N1CCN(c2ccc(Cl)cc2)CC1`, the Potency is 22.4 µM (active).

For the compound `O=C(Nc1cccc(S(=O)(=O)C(F)F)c1)c1ccc(Cl)c(S(=O)(=O)N2CCOCC2)c1`, the Potency was 15.8 µM (active).

In the case of `CCn1cc(C(=O)NCCCN2CCCC(C)C2)c(=O)c2cc(S(=O)(=O)N3CCc4ccccc4C3)ccc21` (centres undefined), the Potency result was “inactive”.

Regarding `CN(C)CCCNC(=O)/C=C/c1ccc(OCc2c(F)cccc2Cl)cc1`, the Potency entry was “inactive”.

Take `COc1cccc(CN(C)C(=O)CNC(=O)c2ccc(-c3ccccc3)cc2)c1OC`: the Potency was 5.01 µM (active).

For the compound `C=CCNc1oc(-c2ccc(Cl)cc2)nc1C#N`, the Potency result is “inactive”.

As for `C=CCc1cccc(/C=N/NC(=O)c2ccccc2Br)c1O`, the Potency is 10 µM (active).

For `CC(=NNC(=O)c1ccncc1)c1ccc(O)cc1O`, the Potency is 11.2 µM (active).

With `Cc1ccc2nc(-c3ccccc3)nn2c1`, the Potency is 2 µM (active).

Take `COc1ccc(NC(=S)N(CCCN2CCOCC2)Cc2cn(C)c3ccccc23)cc1`: the Potency entry was “inactive”.

With `Cc1ccc(C)c(S(=O)(=O)N2CCN(Cc3ccc(O)c4ncccc34)CC2)c1`, the Potency was 2.82 µM (active).

With `O=C(Nc1nc(-c2ccc(F)c(F)c2)cs1)Nc1ccc(F)cc1F`, the activity change, negative = inhibition was 6.09% [at 11.4 µM].

`CCNc1ccc(Br)cc(C(=O)/C=C/c2ccccc2Cl)c1=O`: the activity change, negative = inhibition was -8.42% [at 11.4 µM].

As for `O=C(Nc1cccc2c1CCCC2)c1cc([N+](=O)[O-])ccc1Cl`, the Potency is 6.31 µM (active).

Take `CCC(=O)NC(c1ccc(Cl)cc1Cl)c1ccc2cccnc2c1O` (centres undefined): the Potency is 2.24 µM (active).

With `NC(=O)CC(NC(=O)Cc1ccc(Br)cc1)c1ccc(NC2CCCC2)c([N+](=O)[O-])c1` (centres undefined), the Potency is 3.16 µM (active).

Regarding `CCOC(=O)c1c(-c2ccccc2)oc2cc(CN(C)C)c(O)c(CN(C)C)c12`, the Potency was 8.91 µM (active).

As for `COc1ccccc1CNc1nc(NCc2cccc(OC)c2OC)c2sccc2n1`, the Potency is 17.8 µM (active).

With `CC(C)c1ccc2c(c1)C(N1CCNCC1)Cc1ccc(F)cc1S2` (centres undefined), the Potency is 35.5 µM (active).

As for `COc1ccc(CC(=O)Nc2nc(-c3ccc(F)c(F)c3)cs2)cc1OC`, the Potency was 6.31 µM (active).

On to `O=C(Nc1ccc(N2CCOCC2)c(Cl)c1)c1c(F)c(F)c(F)c(F)c1F`, for which the activity change, negative = inhibition was 29.5% [at 11.4 µM].

As to `Cc1ccc(C(=O)N(C)CC(=O)Nc2ccc(Cl)c(C(F)(F)F)c2)cc1S(=O)(=O)N1CCCCC1`, the Potency is 25.1 µM (active).

As for `CCN1CC2=C(OC(N)=C(C#N)C2c2cccs2)/C(=C\c2cccs2)C1` (centres undefined), the activity change, negative = inhibition is -3.4% [at 11.4 µM].

On to `CC1CCCN(c2ncnc3c2cnn3-c2ccc(Cl)cc2)C1` (centres undefined), for which the Potency is 22.4 µM (active).

Regarding `CN1C/C(=C/c2cccnc2)C(=O)/C(=C/c2cccnc2)C1`, the activity change, negative = inhibition was -8.05% [at 11.4 µM].

In the case of `O=c1c2ccc(Cl)cc2nc(-c2ccc([N+](=O)[O-])cc2)n1O`, the Potency was 7.94 µM (active).

Take `CN(C)CCCNc1nc2cc(-c3cccc(Cl)c3)sc2c(=O)n1C`: the Potency result is “inactive”.

In the case of `Cc1cc(/C=N/n2cnnc2)c(C)n1-c1ccc(OCc2ccc(Cl)cc2Cl)cc1`, the Potency is 12.6 µM (active).

On to `CCOC(=O)/C=C/C(=O)Nc1ccc(Oc2ccccc2)cc1`, for which the activity change, negative = inhibition was -6.32% [at 11.4 µM].

Take `Clc1ccccc1C(c1ccccc1)(c1ccccc1)n1ccnc1`: the Potency was 3.16 µM (active).

In the case of `CN(C)C(=O)CSc1nc(-c2ccccc2)nc2c1CCCC2`, the Potency result was “inactive”.

With `Cn1nnnc1Sc1ncnc2scc(-c3cccs3)c12`, the Potency is 11.2 µM (active).

As for `Cc1cc(NC(c2cccnc2)c2ccc3cccnc3c2O)no1` (centres undefined), the Potency is 3.98 µM (active).

As to `NC(Cc1ccccc1)c1csc(Nc2nccc(C(F)(F)F)n2)n1` (centres undefined), the Potency result is “inactive”.

For `O=C(c1ccc(Cn2c(=S)[nH]c3ccccc3c2=O)cc1)N1CCN(c2ccccn2)CC1`, the Potency is 3.16 µM (active).

Take `CCn1c2ccccc2c2cc(NC(=O)COC(=O)C3CCC(=O)N3)ccc21` (centres undefined): the Potency entry is “inactive”.

`CCC(C)(C)c1ccc(Oc2ccc(N)cc2)cc1`: the Potency is 2 µM (active).

In the case of `O=C(N/N=C/c1ccc(O)cc1O)c1ccc(CN2C(=O)c3cccc4cccc2c34)cc1`, the Potency was 1.78 µM (active).

For `CCN(CC)c1ccc(/C=N/NC(=O)CNC(=O)C2COc3ccccc3O2)c(O)c1` (centres undefined), the Potency is 0.398 µM (active).

Consider `CCCc1nc(NC2CCCCC2)c(C#N)c2c1COC(C)(C)C2`, for which the activity change, negative = inhibition is -15.4% [at 11.4 µM].

Regarding `COc1ccc(C(=O)N/N=C/c2cc(Br)ccc2O)cc1OC`, the Potency was 2.51 µM (active).

For the compound `NC(N)=N/N=C/c1ccc2cccc(OCc3ccccc3)c2n1`, the Potency was 22.4 µM (active).

As to `CCOP(=O)(OCC)C(Cc1ccccc1)N=C(c1ccccc1)c1ccccc1` (centres undefined), the Potency was 22.4 µM (active).

For the compound `Cc1ccc(-c2cn(-c3ccc(OC(F)F)cc3)c3[n+]2CCCCC3)cc1`, the Potency was 12.6 µM (active).

Regarding `O=C(N/N=C\c1cc(Cl)ccc1O)c1ccc(S(=O)(=O)N2CCCCC2)cc1`, the Potency is 0.316 µM (active).
